SMILES strings stand for the structures. The panel holds about 79,000 compounds, 15% with a hit somewhere; the sample as a whole holds those more often. Unmarked numbers belong to inactive results. Active and inactive are the calls of the source. Rule as the data show it: active = growth inhibition above about 70%; inactive = the rest.

The nature of this assay: NCI Yeast Anticancer Drug Screen. Data for the rad18 strain (AID 177). Particulars: S. cerevisiae rad18 mutant growth inhibition; at 3.7 µM; active compounds read high. The method in brief: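 DNA-repair-defective yeast; compound treatment; growth inhibition scored against vehicle.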
In the case of `CS(=O)(=O)SCc1ccc([N+](=O)[O-])cc1`, the growth inhibition was 29%.
For `Cc1csc(=S)n1OC(=O)NC1CCCCC1`, the growth inhibition is 94% (active).
With `CCOc1ccc(NC(=O)C2=C(C)NC(C)=C(C(=O)Nc3ccc(OCC)cc3)C2c2cccc([N+](=O)[O-])c2)cc1`, the growth inhibition is -3%.
Take `CC(C)(C)N=C(NO)c1ccccc1`: the growth inhibition is -1%.
The same measure for `CCCCC/C(=C(\C#N)C(=O)OCC)c1ccccc1`: 3%; for `O=C(NCCCl)Sc1ccc(Cl)cc1`: 3%; for `O=C1Nc2ccc(Br)cc2C1=Nc1ccc2c(c1)OCO2`: -34%.
`CCC(C)OC(=O)Nc1ccc(C)c(NC(=O)OC(C)CC)c1` (centres undefined): the growth inhibition is -5%.
Take `O=C(O)c1cc2ccc(Cl)cc2c(O)c1C1=CCCCC1`: the growth inhibition is 21%.
Consider `CN(C)Cc1cc(N=Nc2ccc(Cl)cc2)ccc1OC(=O)c1ccccc1`, for which the growth inhibition is 1%.
Consider `CN1CCN(C(=O)/C=C/C(=O)c2ccccc2)CC1`, for which the growth inhibition was 11%.
Consider `CCCC/C=C/C(C)(C(=O)OCC)C(=O)OCC`, for which the growth inhibition was 1%.
The same measure for `Cc1nc(-c2cc3cc([N+](=O)[O-])ccc3oc2=O)cs1`: 2%; for `Cc1nc2ccccc2nc1NNc1ccccc1`: -2%; for `CN(C)[C@@H]1C(=O)C(C(N)=O)=C(O)[C@@]2(O)C(=O)C3=C(O)c4c(O)cccc4C[C@H]3C[C@@H]12`: -8%.
Next, `COc1ccc(NC(=O)CC2SC(=Nc3ccccc3C)NC2=O)c([N+](=O)[O-])c1` (centres undefined): 4%; `COc1cc(O)c2c(c1O)C(=O)c1cc(C)ncc1C2=O`: 21%.
On to `CSc1nnc(SC)nn1`, for which the growth inhibition was 11%.
As for `COc1cc(/C=C2\CCC/C(=C\c3ccc(O)c(OC)c3)C2=O)ccc1O`, the growth inhibition is 5%.
Next, `CN(C)CCNC(=O)c1cccc2cc([N+](=O)[O-])ccc12`: 5%; `CCC(C)(C)c1ccc(Oc2cccc(C(=O)O)c2)cc1`: 3%; `CCCCCCSc1ncnc2[nH]ncc12`: 1%.
Next, `CC(=O)Nc1ccc(/C=C/[N+](=O)[O-])cc1`: 6%; `CCOC(=O)c1[nH]n(-c2ccccc2)c(=O)c1C=NC(=S)C(N)=S`: -4%.
In the case of `CCCC(O)C1CC(C(C)C)CCC1C` (centres undefined), the growth inhibition is 1%.
As to `O=[n+]1c2ccccc2n([O-])c2cc(Br)ccc21`, the growth inhibition is 92% (active).
Next, `CN(C)CCNC(=O)c1cccc2c1Oc1c(cccc1[N+](=O)[O-])O2`: 0%.
Regarding `Nc1ncc(-c2ccc(Br)cc2)s1`, the growth inhibition is -30%.
Turning to `Cc1cc2cc3cc(C)c(N)cc3nc2cc1N`, the growth inhibition was -25%.
Regarding `CC12C(=O)OC(=O)C(c3ccccc31)c1ccccc12`, the growth inhibition was -10%.
Next, `c1ccc2c(OCC3CO3)cccc2c1` (centres undefined): 55%; `CCOC(=N)c1ccc(O)c(OC)c1`: -3%; `Nc1cc(N)c(N=Nc2cccc3c(S(=O)(=O)O)cccc23)cc1N=Nc1cc([N+](=O)[O-])ccc1O`: -28%.
On to `COC(=O)Oc1cc(Cl)c(Cl)cc1Cl`, for which the growth inhibition is 5%.
As to `O=C(O)C1CC(c2ccccc2)=NN1c1ccccc1` (centres undefined), the growth inhibition was -37%.
On to `COc1cc([C@@H]2c3cc4c(cc3[C@@H](Nc3ccc(NC(=O)c5cc([N+](=O)[O-])cn5C)cc3)[C@H]3COC(=O)[C@H]23)OCO4)cc(OC)c1O`, for which the growth inhibition was 3%.
Next, `O=C(O)c1ccccc1/C=N/N=C1c2ccccc2-c2ccccc21`: -1%.
The same measure for `O=C1CC(=O)c2ccccc21`: 2%; for `Nc1ncnc2c1ncn2C1OC(CO)CC1O` (centres undefined): 4%.

The values above are taken from PubChem BioAssay (NCI).
